Experimental data from PubChem BioAssay (EPA / NIEHS).
Values joined by “and” are separate entries in the source; they are usually repeats but may differ in a detail not shown here. Identical values can stand only once. Inconclusive results are not listed. Active and inactive are the calls of the source. The calls were made as follows, unless noted: active = hit-call score of the fitted dose curve at least 0.9, where 1 is the maximum; inconclusive = response in the unintended direction; inactive = score below 0.9.

Assays:
[1] = Tanguay_ZF_120hpf_SWIM_legacy: (Legacy) Oregon State University Tanguay Lab 120 Hour Post-fertilization zebrafish Assay for Swim Bladder Malformation (AID 2283654);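 also: swim bladder malformation in each larva scored yes or no under brightfield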
How it was run: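 Static waterborne exposure of single dechorionated Tropical 5D zebrafish embryos, 6–120 hpf, 28C, 0.64% DMSO final. Read-out: swim bladder malformation, present/absent, relative to DMSO negative control; trimethyltin chloride 5uM served as positive control.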

[2] = Tanguay_ZF_120hpf_TRUN_legacy: (Legacy) Oregon State University Tanguay Lab 120 Hour Post-fertilization zebrafish Assay for Truncated Body (AID 2283655)
How it was run: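 5D wild-type larvae; pronase dechorionation; static exposure 6→120 hpf, 28C; DMSO 0.64% final; 5uM trimethyltin chloride positive control. Readout: presence/absence of truncated body, analyzed relative to DMSO.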

[3] = Tanguay_ZF_120hpf_TR_legacy: (Legacy) Oregon State University Tanguay Lab 120 Hour Post-fertilization zebrafish Assay for Touch Response (AID 2283667)
How it was run: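 Readout is presence or absence of touch response in 120 hpf zebrafish larvae, assessed by brightfield observation after continuous static exposure at 28C. Final vehicle was 0.64% (vol/vol) DMSO.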

[4] = CCTE_Padilla_ZF_144hpf_TERATOSCORE: (Legacy) CCTE's 144 Hour Post-fertilization zebrafish Assay Teratoscore, Padilla Lab (AID 2283679; active = hit-call score of the fitted dose curve at least 0.9, where 1 is the maximum; inactive = score below 0.9;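 as to AC50: zebrafish embryos with chorions exposed by immersion from 6-8 hpf to 5 dpf with daily renewal; teratogenicity score from eye scoring of death hatching and malformations at 144 hpf; higher score means more developmental defects relative to DMSO baseline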)
How it was run: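 Larvae scored by eye at 144 hpf for death, hatching and malformations after a day in clean Hanks'. Before that, daily-renewed exposure at 80 uM (0.4% DMSO, 26C) from roughly 6-8 hpf through 5 dpf, 4 embryos per chemical.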

[5] = STM_H9_OrnithineISnorm_perc: Stemina devTOX quickPredict H9 human embryonic stem cell (hESC)-based Assay for Ornithine (ORN) Metabolite Biomarker, Normalized (AID 2283712; active = hit-call score of the fitted dose curve at least 0.9, where 1 is the maximum; inactive = score below 0.9;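 also: ornithine released into spent medium during last day measured by mass spectrometry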)
How it was run: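 UPLC-HRMS readout: endogenous ornithine EIC area / 13C-ORN internal standard, then % of 0.1% DMSO median. H9 hESCs (pluripotent), 72h exposure, re-dosed with fresh media q24h; last 24-h spent media, deproteinized in 40% acetonitrile.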

[6] = STM_H9_CystineISnorm_perc: Stemina devTOX quickPredict H9 human embryonic stem cell (hESC)-based Assay for Cystine (CYSS) Metabolite Biomarker, Normalized (AID 2283713; active = hit-call score of the fitted dose curve at least 0.9, where 1 is the maximum; inactive = score below 0.9)
How it was run: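 UPLC-HRMS read-out: endogenous cystine peak area in spent medium, normalized to isotope-labeled internal standard and to median of 0.1% DMSO controls. Pluripotent H9 cells, 72h exposure, daily medium/compound replenishment; medium from last 24h sampled.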

[7] = CEETOX_H295R_MTT_cell_viability: Viability Assessment in the CeeTox HT-H295R MTT Assay (AID 2283718; active = hit-call score of the fitted dose curve at least 0.9, where 1 is the maximum; inactive = score below 0.9;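 as to AC50: curve fitted both ways so AC50 may mark viability loss or gain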)
How it was run: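 H295R cells prestimulated 48 h with 10 uM forskolin, then exposed 48 h to test chemical (0.1% DMSO final). Viability by MTT (0.5 mg/ml, 4 h, 37 C), absorbance 570/650 nm; percent change versus DMSO, bidirectional fit.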

[8] = Tanguay_ZF_120hpf_ActivityScore_legacy: (Legacy) Oregon State University Tanguay Lab 120 Hour Post-fertilization zebrafish Assay Score for Activity (AID 2283742);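 as to AC50: dechorionated Tropical 5D wild-type zebrafish embryos held singly per well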
How it was run: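 In this whole-embryo screen, dechorionated zebrafish were exposed from 6 hpf until 120 hpf at 28C under a 0.64% DMSO vehicle. Developmental malformations and death were recorded by brightfield microscopy as binary endpoints.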

[9] = ArunA_CellTiter_hNC: Viability Assessment in the ArunA Biomedical's Oris Neural Crest (hNC) Cell Migration Assay (AID 2283752)
How it was run: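 hNC cells (H9 ESC-derived), 60,000/well, Matrigel, LIF + bFGF medium; 16 h 37C attachment; 72 h compound in test medium; CellTiter Aqueous One read-out; loss-of-signal vs DMSO baseline.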

[10] = ArunA_CellTiter_hNP: Viability Assessment in the ArunA Biomedical's Oris Neural Crest (hNC) Cell Migration Assay (AID 2283753)
How it was run: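 Viability read with CellTiter 96 Aqueous One after 72 h chemical exposure of human hNP1 neuroprogenitors, which were plated on Matrigel in LIF/bFGF medium 16 h beforehand. Endpoint fitted in positive direction relative to DMSO.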

[11] = ArunA_Migration_hNP: ArunA Biomedical's Oris Neuroprogenitor (hNP) Cell Migration Assay (AID 2283754)
How it was run: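 Readout is calcein-AM fluorescence (ex494/em517) of cells migrating into the detection zone, relative to DMSO. hNP1 cells (H9-derived) grown on Matrigel behind stoppers 16 h, then stoppers pulled and chemical applied 72 h; cytochalasin D as control.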

[12] = Tanguay_ZF_120hpf_NC_legacy: (Legacy) Oregon State University Tanguay Lab 120 Hour Post-fertilization zebrafish Assay for Notochord and Tail Malformation (AID 2283656)
How it was run: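 Binary notochord-distortion calls, made by brightfield inspection, form the read-out; activity is fitted in the positive direction against DMSO. Exposure ran statically from 6 to 120 hpf at 28C with 0.64% DMSO.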

[13] = STM_H9_OrnCyssISnorm_ratio: Stemina devTOX quickPredict H9 human embryonic stem cell (hESC)-based Assay for Ornithine (ORN):Cystine (CYSS) Ratio (AID 2283714)
How it was run: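 H9 hESC, 72h, q24h re-dose; last-day media → acetonitrile deproteinization → UPLC-HRMS. ORN:CYSS ratio from isotope-normalized EIC areas, vs 0.1% DMSO; MTX references on each plate.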

[14] = system: Thyroperoxidase (TPO), gene 54314; test: CCTE_Simmons_AUR_rTPO: CCTE's Amplex UltraRed Assay for Thyroperoxidase (TPO) Inhibition, Simmons Lab (AID 2283662);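 also: potency for loss of signal meaning inhibition of peroxidase activity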
How it was run: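 Rat thyroid microsomes (5 ug protein) with 25 uM Amplex UltraRed and 300 uM H2O2 in 200 mM phosphate buffer, 30 min at 37C in dark; fluorescence 544/590 nm. Eight concentrations, 5 nM–87.5 uM final, 0.5% DMSO, triplicate biological replicates.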

[15] = CCTE_Simmons_CellTiterGLO_HEK293T: Viability Assessment in CCTE's Assays for Thyroperoxidase (TPO) Inhibition, Simmons Lab (AID 2283665);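 also: cells exposed to compound for 24 h before readout; actives reduce ATP signal below DMSO vehicle meaning cytotoxicity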
How it was run: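 Luminescent ATP readout (CellTiter-Glo, 20 min at room temperature) after 24 hr exposure of HEK293T cells to 5 nM–87.5 uM final compound; signal loss relative to DMSO vehicle indicated cytotoxicity; dichlone titrated as positive control.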

CC(COCC(C)OC(=O)c1ccccc1)OC(=O)c1ccccc1 (stereo unspecified)
outcome [1]: inactive | outcome [2]: inactive | outcome [3]: inactive | AC50 [4]: 7.06 µM (active) and 4.45 µM (active) | outcome [5]: inactive | outcome [6]: inactive | outcome [7]: inactive | outcome [8]: inactive

N[C@@H](Cc1c[nH]c2ccccc12)C(=O)O
outcome [1]: inactive | outcome [2]: inactive | outcome [3]: inactive | outcome [4]: inactive | outcome [5]: inactive | outcome [6]: inactive | outcome [8]: inactive

Cc1ccc(-c2cc(C(F)(F)F)nn2-c2ccc(S(N)(=O)=O)cc2)cc1
outcome [1]: inactive | outcome [2]: inactive | outcome [3]: inactive | AC50 [4]: 8.82 µM (active) | outcome [5]: inactive | outcome [6]: inactive | outcome [8]: inactive | AC50 [9]: 70.4 µM (active) | AC50 [10]: 76.5 µM (active) | AC50 [11]: 81.9 µM (active)

CC1=C(C)S(=O)(=O)CCS1(=O)=O
outcome [1]: inactive | outcome [2]: inactive | outcome [3]: inactive | outcome [7]: inactive | outcome [8]: inactive

CC(C)(C)c1ccccc1
outcome [1]: inactive | outcome [2]: inactive | outcome [3]: inactive | AC50 [8]: 24.6 µM (active)

CC(C)(O)c1ccc(CNC(=O)c2cccnc2Oc2ccc(F)cc2)cc1
outcome [12]: inactive | outcome [3]: inactive | outcome [4]: inactive | outcome [7]: inactive | outcome [8]: inactive

Cc1cn([C@H]2C=C[C@@H](CO)O2)c(=O)[nH]c1=O
outcome [1]: inactive | outcome [12]: inactive | outcome [3]: inactive | outcome [5]: inactive | outcome [6]: inactive | outcome [13]: inactive | outcome [8]: inactive

NC1CCCCC1
outcome [2]: inactive | outcome [3]: inactive | outcome [8]: inactive

CN(C)CCCN(C)CCCN(C)C
outcome [1]: inactive | outcome [12]: inactive | outcome [3]: inactive | outcome [8]: inactive

O=C(N[C@@H](c1ccccc1)[C@@H]1CCCCN1)c1cccc(C(F)(F)F)c1Cl
outcome [2]: inactive | outcome [3]: inactive | AC50 [4]: 20.3 µM (active) | AC50 [8]: 53.2 µM (active)

Oc1ccc(O)cc1
outcome [2]: inactive | AC50 [14]: 0.767 µM (active) | AC50 [15]: 35.4 µM (active) | outcome [3]: inactive | AC50 [4]: 15.6 µM (active) | outcome [7]: inactive | AC50 [8]: 2.69 µM (active)

CC(C)c1cccc(C(C)C)c1NC(=O)NS(=O)(=O)c1cc(C(C)(C)O)co1
outcome [2]: inactive | outcome [12]: inactive | outcome [3]: inactive | outcome [4]: inactive | outcome [8]: inactive

CC(=O)OCC(COC(C)=O)OC(C)=O
outcome [1]: inactive | outcome [12]: inactive | outcome [8]: inactive

O=Cc1ccccc1C=O
outcome [2]: inactive | outcome [12]: inactive | AC50 [14]: 41.8 µM (active) | AC50 [15]: 4.91 µM (active) | outcome [3]: inactive | AC50 [4]: 1.15 µM (active) | outcome [5]: inactive | outcome [6]: inactive | AC50 [8]: 3.08 µM (active)

O=NO
outcome [3]: inactive | outcome [5]: inactive | outcome [6]: inactive | outcome [8]: inactive

COC(=O)CCC(=O)OC
outcome [1]: inactive | outcome [2]: inactive | outcome [3]: inactive | outcome [8]: inactive

NCCOCCOCCN
outcome [1]: inactive | outcome [2]: inactive | outcome [4]: inactive | outcome [8]: inactive

CC(C)c1cccc(C(C)C)c1
outcome [2]: inactive | outcome [12]: inactive | outcome [3]: inactive | outcome [8]: inactive

CC(N)=O
outcome [1]: inactive | outcome [3]: inactive | outcome [4]: inactive | outcome [8]: inactive

COc1ccc(C(=O)Nc2nc3ccccc3c(NCc3ccccc3)c2C#N)cc1
outcome [1]: inactive | outcome [3]: inactive | AC50 [7]: 0.909 µM (active) | outcome [8]: inactive

CCCCC(CC)COC(=O)CCCCCCCC(=O)OCC(CC)CCCC (stereo unspecified)
outcome [1]: inactive | outcome [2]: inactive | outcome [3]: inactive | outcome [8]: inactive

Cn1cnc2c1c(=O)[nH]c(=O)n2C
outcome [1]: inactive | outcome [12]: inactive | outcome [3]: inactive | outcome [8]: inactive

CC(=O)O[C@]1(C(C)=O)CC[C@H]2[C@@H]3C=C(Cl)C4=CC(=O)[C@@H]5C[C@@H]5[C@]4(C)[C@H]3CC[C@@]21C
outcome [1]: inactive | outcome [3]: inactive | AC50 [4]: 15.2 µM (active) | outcome [7]: inactive | outcome [8]: inactive

O=C(O)CC(O)(CC(=O)O)C(=O)O
outcome [1]: inactive | outcome [2]: inactive | outcome [3]: inactive | outcome [8]: inactive

CN(C)C(=O)NC1(c2ccccc2)CCN(CC[C@@]2(c3ccc(F)c(F)c3)CN(C(=O)c3ccccc3)CCO2)CC1
outcome [1]: inactive | outcome [2]: inactive | outcome [3]: inactive | outcome [8]: inactive

CCCC(=O)O
outcome [1]: inactive | outcome [2]: inactive | outcome [3]: inactive | outcome [8]: inactive

CCCCCCCC(=O)OC
outcome [1]: inactive | outcome [2]: inactive | outcome [3]: inactive | outcome [8]: inactive

COC(=O)[C@H]1[C@H]2C[C@@H]3c4[nH]c5cc(OC)ccc5c4CCN3C[C@H]2C[C@@H](OC(=O)c2cc(OC)c(OC)c(OC)c2)[C@@H]1OC
outcome [2]: inactive | AC50 [14]: 7.3 µM (active) | AC50 [15]: 45.3 µM (active) | outcome [3]: inactive | outcome [5]: inactive | outcome [8]: inactive | AC50 [10]: 81.8 µM (active) | outcome [11]: inactive

CO[C@@H]1COCC[C@@H]1N[C@@H]1CC[C@@](C(=O)N2CCc3ncc(C(F)(F)F)cc3C2)(C(C)C)C1
outcome [1]: inactive | outcome [2]: inactive | outcome [3]: inactive | outcome [8]: inactive

CCOCCOCCO
outcome [1]: inactive | outcome [2]: inactive | outcome [3]: inactive | outcome [8]: inactive

CCCCc1nc2cccnc2n1Cc1ccc(-c2ccccc2-c2nnn[nH]2)cc1
outcome [1]: inactive | outcome [2]: inactive | outcome [4]: inactive | outcome [7]: inactive | outcome [8]: inactive

CCc1nc(N)nc(N)c1-c1ccc(Cl)cc1
outcome [2]: inactive | AC50 [4]: 64.5 µM (active) | AC50 [5]: 30.7 µM (active) | AC50 [6]: 30.6 µM (active) | AC50 [13]: 31.1 µM (active) | outcome [8]: inactive

C/C=C/C=C/C(=O)O
outcome [1]: inactive | outcome [12]: inactive | AC50 [14]: 48.8 µM (active) | AC50 [15]: 48.8 µM (active) | outcome [3]: inactive | outcome [8]: inactive

O=C(O)c1[nH]n(-c2ccc(S(=O)(=O)O)cc2)c(=O)c1N=Nc1ccc(S(=O)(=O)O)cc1
outcome [1]: inactive | outcome [2]: inactive | outcome [3]: inactive | outcome [8]: inactive
